What is called inhibition is the drop in the measured response relative to a control, in per cent.

Molecules are shown by their SMILES. Hit rate of the full screen: of about 1,500 compounds, about 950 (63%) were called active. No stated cut-off is given here; in the data, active means inhibition above about 25%; inactive means the rest. So high a share suggests a set chosen from earlier hits. A selection follows.

For this assay, the target named is Major prion protein (Homo sapiens) (UniProt P04156). Description: confirmation of inhibitors of cell surface human prion protein, confirmation, cell-based, TR-FRET (AID 743200). Conditions: cell surface PrPC level, at 13.8 µM, active compounds read high. (In general: In TR-FRET formats the signal depends on donor and acceptor labels being close together.)
`CCCc1nc(SCC(=O)Nc2ccc(S(=O)(=O)N(C)C)cc2)c2ccccc2n1`: the inhibition is 90.7% (active).

`CCCCNc1c(-c2cccc(Sc3ccc(OC)cc3)c2)nc2ccccn12`: the inhibition is 17% (inactive).

Take `COc1cccc2sc3cc(NCC[C@@H]4CCCN4C)ccc3c(=O)c12`: the inhibition is 46% (active).

`CN1/C(=C\C(=O)c2oc3ccccc3c2N)C(C)(C)c2ccccc21`: the inhibition is 49.3% (active).

As to `O=c1[nH]cccc1-c1nc2ccccc2n1Cc1ccc(Cl)cc1`, the inhibition is 35.3% (active).

As for `COc1ccc(C(=O)Nc2nc(-c3ccc(S(=O)(=O)N4CCOCC4)cc3)cs2)cc1`, the inhibition was 27.4% (active).

Regarding `COc1cc(-n2c(=S)[nH]c3ccc(C)cc3c2=O)c(Cl)cc1Cl`, the inhibition is 46.2% (active).

With `O=C(NC(Nc1nc2ccc([N+](=O)[O-])cc2s1)(C(F)(F)F)C(F)(F)F)c1ccccc1`, the inhibition was 65.9% (active).

In the case of `COC(=O)CSc1nc(C2CC2)nc2ccccc12`, the inhibition is 35.9% (active).

Take `CC(=O)N1c2ccc(S(=O)(=O)N3CCCC(C(=O)Nc4cccc(F)c4)C3)cc2CC1C` (stereo not drawn): the inhibition is 49.1% (active).

`O=C(Oc1ccccc1)Oc1ccc2c(c1)oc(=O)c1ccccc12`: the inhibition was 40.9% (active).

In the case of `CC(=O)c1sc2nc(SCC(=O)N3CCCCC3)[nH]c(=O)c2c1C`, the inhibition was 28.8% (active).

Turning to `O=C1CCCC2=C1C(c1cccs1)n1nc(SCc3ccccc3)nc1N2` (stereo not drawn), the inhibition was 20% (inactive).

For `O=C(c1ccc(F)cc1)c1cn(Cc2ccc(F)cc2)c2cc3c(cc2c1=O)OCCO3`, the inhibition was 90.5% (active).

On to `O=C(/C=C/c1ccc([N+](=O)[O-])o1)NNC(=O)c1ccc(F)cc1`, for which the inhibition was 64.6% (active).

With `Cc1sc2ncnc(SCC(=O)Nc3ccc(CN4CCCC4)cc3)c2c1C`, the inhibition was 53.1% (active).

On to `Cc1cccc(NC(=O)c2nc(S(=O)(=O)Cc3ccccc3)ncc2Cl)c1`, for which the inhibition is 39.3% (active).

In the case of `O=C(Nc1ccc(C2CC2(Cl)Cl)cc1)c1cccc([N+](=O)[O-])c1` (stereo not drawn), the inhibition was 24.7% (active).

Turning to `COc1ccc(S(=O)(=O)N2CCOCC2)cc1NC(=O)CSc1ncnc2ccccc12`, the inhibition is 92.1% (active).

For the compound `CN(C)CCNC(=O)c1ccc(Cl)c2cc3ccccc3nc12`, the inhibition is 45.2% (active).

In the case of `CCCCC(=O)NC(c1ccc(OC)c(OC)c1)c1ccc2cccnc2c1O` (stereo not drawn), the inhibition was 26.9% (active).

Turning to `COc1ccc(OC)c(NC(=O)c2cc(-c3cc(F)ccc3OCC3CCCO3)n[nH]2)c1` (stereo not drawn), the inhibition was 10.2% (inactive).

For `COc1ccc2c(Cl)c(-c3nnco3)sc2c1`, the inhibition was 37.6% (active).

Consider `COc1ccc(NC(=O)COC(=O)CNC(=O)C2CCCCC2)cc1`, for which the inhibition is 3.04% (inactive).

Turning to `CC1(C)Cc2ccccc2-c2[nH]c(=S)[nH]c(=O)c21`, the inhibition was 81.8% (active).

As for `Cc1cccc(CS(=O)(=O)c2ncc(Cl)c(C(=O)Nc3ccc(F)cc3)n2)c1`, the inhibition is 15.9% (inactive).

Take `CO[C@H]([C@H](C)/C=C/N(C)C=O)[C@@H](C)C(=O)CC[C@H](C)[C@H](O)[C@H](C)[C@H]1OC(=O)/C=C/C(C)=C/[C@H](O)[C@H](OC)C[C@@H]2C=CC[C@@H](C[C@H](OC)[C@@]3(CO3)[C@@H](OC)C[C@@H](OC)[C@@H]1C)O2`: the inhibition is 32.5% (active).

For `CCc1nc(SCC(=O)NNC(=O)c2ccc(C)cc2)c2ccccc2n1`, the inhibition is 118% (active).

On to `O=C(CC(O)(C(F)(F)F)C(F)(F)F)Nc1ccc(Cl)c(Cl)c1`, for which the inhibition was 58.3% (active).

Take `Cn1c(=S)sc2ccc3ccccc3c21`: the inhibition is 75.4% (active).

On to `Cc1ccnc(NC(=O)C2CCN(S(=O)(=O)c3c(C)c(C)cc(C)c3C)CC2)c1`, for which the inhibition was 20.7% (inactive).

Consider `CCCCCCCCn1c2c(c(=N)c3c1CCC3)CCCC2`, for which the inhibition is 44.9% (active).

For the compound `NC(=O)C1CCN(Cc2nc3c(Br)cc(Br)cc3c(=O)[nH]2)CC1`, the inhibition is 41.7% (active).

Take `Cc1[nH]n(-c2ccccc2)c(=O)c1/C=N/NC(=O)c1ccoc1C`: the inhibition was 60.1% (active).

Take `CC(=O)Nc1cccc(OCC(=O)/C=C2\N(C)c3ccccc3C2(C)C)c1`: the inhibition was 20.8% (inactive).

Regarding `Cc1ccc(CNC(=O)Nc2nnc([C@H]3C[C@H](O)[C@@H](CO)O3)s2)cc1`, the inhibition was -0.76% (inactive).

Take `Cc1ccc(Oc2cnn(-c3ccccc3)c(=O)c2Br)cc1`: the inhibition is 51.9% (active).

In the case of `C=CCNC(=O)CSc1nc2scc(-c3ccco3)c2c(=O)n1CC=C`, the inhibition was 31.3% (active).

In the case of `Cc1cc2cc(CNC(=O)c3ccc(S(=O)(=O)N4CCOCC4)cc3)ccc2[nH]1`, the inhibition is 15.2% (inactive).

`O=C(Cc1ccccc1)Nc1cccc(NC(=O)c2ccccc2)c1`: the inhibition is 11.2% (inactive).

`Cc1ccc(CSc2ccc(S(=O)(=O)N3CCCCC3)cn2)cc1`: the inhibition is 6.8% (inactive).

In the case of `Cc1ccsc1C(=O)OCC(=O)Nc1cccc(F)c1`, the inhibition was 8.25% (inactive).

Regarding `CCCCCCCCCCCCn1ccc(=N)cc1`, the inhibition was 38.5% (active).

Regarding `N#C/C=C1\Sc2ccccc2C(=O)N1CC(=O)N1CCN(S(=O)(=O)c2ccccc2)CC1`, the inhibition is 67.5% (active).

Turning to `CCCOc1ccc(C2C(C(=O)c3ccc(C)o3)=C(O)C(=O)N2CCCn2ccnc2)cc1` (stereo not drawn), the inhibition was 52.6% (active).

In the case of `CC(=O)N1CCCc2cc(S(=O)(=O)N3CCCC(C(=O)NCc4ccc(Cl)cc4)C3)ccc21` (stereo not drawn), the inhibition is 17.2% (inactive).

On to `CCOC(=O)c1c(C)[nH]c(=S)c(C#N)c1-c1ccccc1`, for which the inhibition is 43.5% (active).

As for `Cc1ccc(NC(=O)c2sc3nc(N)c(C#N)cc3c2N)cc1`, the inhibition was 35.3% (active).

As for `CC(=O)N1CCCc2cc(S(=O)(=O)N3CCCC(C(=O)N4CCN(c5cccc(Cl)c5)CC4)C3)ccc21` (stereo not drawn), the inhibition is 38.3% (active).

For the compound `N#Cc1c(-c2cccs2)nc(SCC(=O)c2ccc(Br)cc2)[nH]c1=O`, the inhibition is 74.2% (active).

With `FC(F)(F)c1cccc(NC(=S)OC2CCC23CCC(c2ccccc2)CC3)c1` (stereo not drawn), the inhibition is 15.7% (inactive).

Take `Cc1cc2ccccc2n1CCNC(=O)COc1ccc2ccccc2c1`: the inhibition is 48.4% (active).

`Fc1ccc2[nH]c3c(N4CCSCC4)ncnc3c2c1`: the inhibition was 35.3% (active).

For `CCc1c(C)nc2cc(-c3cccs3)[nH]n2c1=O`, the inhibition is 41.7% (active).

As to `N#Cc1ccc(OCC(=O)Nc2nc(-c3ccccn3)cs2)cc1`, the inhibition is 18.7% (inactive).

For the compound `Cc1nc(/N=C(\N)NC(=O)NC2CCCCC2)nc2ccccc12`, the inhibition is 29.3% (active).

As to `O=C(Nc1ccc(N2CCN(C(=O)c3ccccc3)CC2)c(Cl)c1)c1cccnc1`, the inhibition is 12.3% (inactive).

Regarding `CCOC(=O)c1c(-c2ccccc2)oc2cc(Br)c(O)cc12`, the inhibition was 90.9% (active).

For the compound `O=C(COC(=O)c1ccccc1SCC(=O)NC1CCCCC1)NC1CCCCC1`, the inhibition was 24.6% (active).

For the compound `CC(=O)c1nc(N2C(=O)C3CC=C(C)CC3C2=O)sc1C` (stereo not drawn), the inhibition is 18% (inactive).

In the case of `O=C(Nc1cccn(Cc2ccccc2Cl)c1=O)NC1CCCCC1`, the inhibition was 15.9% (inactive).

As for `CCC(C)(O)C(=O)OC1C(=O)OC2CC3C(C)=CC(=O)C(O)C3(C)C3C4(O)OCC23C1C(C)C4O` (stereo not drawn), the inhibition is 98.8% (active).

Take `COC(=O)Cc1[nH]n(-c2nc3ccccc3s2)c(=O)c1C(C)=Nc1ccc(OC)cc1`: the inhibition was 5.13% (inactive).

The values are drawn from PubChem BioAssay AID743200 (The Scripps Research Institute Molecular Screening Center, 2013).
